# Results: PubChem BioAssay AID588511 (Johns Hopkins Ion Channel Center, 2011)
# Out of some 310,000 compounds screened, about 3,600 (1.2%) were called active.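 Rule for the calls: active = ratio plate-corrected score three or more library SD toward inhibition, starting fluorescence score within five deviations; inactive = the rest.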 The full list was thinned out, with actives kept by preference.
# Biological target: Anoctamin-1 (Mus musculus) (UniProt Q8BHY3)
# Test: TMEM16A chloride channel inhibitors, primary screen, cell-based, HTS (AID 588511);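 for normalized B-score (activity score, 25-100; higher = stronger inhibition): score derived from kinetic fluorescence span divided by baseline fluorescence per well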
# Conditions: HEK293 TMEM16A/YFP iodide influx fluorescence, ionomycin; at 10 µM
# Sequence of Anoctamin-1 (Mus musculus) (Q8BHY3 whole entry, looked up): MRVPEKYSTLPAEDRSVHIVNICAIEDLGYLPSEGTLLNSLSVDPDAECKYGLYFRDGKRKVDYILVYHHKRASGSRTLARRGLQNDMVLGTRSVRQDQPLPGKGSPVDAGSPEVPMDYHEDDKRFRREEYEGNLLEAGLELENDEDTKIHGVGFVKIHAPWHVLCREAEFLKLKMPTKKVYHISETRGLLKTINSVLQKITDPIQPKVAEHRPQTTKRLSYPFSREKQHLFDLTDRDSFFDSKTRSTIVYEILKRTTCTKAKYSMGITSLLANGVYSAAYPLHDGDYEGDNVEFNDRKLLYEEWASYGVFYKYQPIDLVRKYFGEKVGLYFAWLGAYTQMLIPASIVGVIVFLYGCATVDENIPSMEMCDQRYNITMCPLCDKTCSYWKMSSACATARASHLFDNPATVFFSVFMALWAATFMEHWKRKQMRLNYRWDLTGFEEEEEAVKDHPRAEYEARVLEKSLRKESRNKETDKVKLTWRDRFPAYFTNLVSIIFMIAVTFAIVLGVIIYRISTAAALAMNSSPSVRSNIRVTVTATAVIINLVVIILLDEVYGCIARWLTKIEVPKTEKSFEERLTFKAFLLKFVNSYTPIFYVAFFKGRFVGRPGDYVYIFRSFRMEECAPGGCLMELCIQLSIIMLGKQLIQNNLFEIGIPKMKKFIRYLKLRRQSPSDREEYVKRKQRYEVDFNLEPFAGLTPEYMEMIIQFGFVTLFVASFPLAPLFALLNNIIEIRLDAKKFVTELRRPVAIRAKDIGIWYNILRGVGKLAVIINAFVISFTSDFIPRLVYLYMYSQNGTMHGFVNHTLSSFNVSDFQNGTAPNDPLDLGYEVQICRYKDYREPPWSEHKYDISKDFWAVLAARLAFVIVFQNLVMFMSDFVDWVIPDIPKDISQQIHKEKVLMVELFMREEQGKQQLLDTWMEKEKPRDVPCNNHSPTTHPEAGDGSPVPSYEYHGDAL
row,SMILES,"normalized B-score (activity score, 25-100; higher = stronger inhibition)"
1,COc1ccc(C(C#N)N2N=C(C)CC2(C)C)cc1 (configuration not stated),inactive
2,COc1ccc(CN2CN(C3CCCC3)CSC2=S)cc1,inactive
3,COc1ccc(NC(=O)c2ccccc2[N+](=O)[O-])cc1OC,inactive
4,COc1cc(NC(=O)c2ccc(-c3csc(C)n3)cc2)c(OC)cc1Cl,inactive
5,O=S(=O)(N1CCCCC1)N1CCNCC1,inactive
6,CCOC(=O)NC(=O)/C(C#N)=C\c1ccccc1,inactive
7,COc1ccc(CCNC(=O)CS(=O)(=O)Cc2nc(-c3ccc(C)cc3)oc2C)cc1OC,inactive
8,CC(=O)Nc1cccc(OCC(=O)/C=C2\N(C)c3ccccc3C2(C)C)c1,100 (active)
9,COc1ccc(NC(=O)CCS(=O)(=O)c2cc3c(cc2Cl)NC(=O)CO3)cc1OC,inactive
10,Cc1cccnc1NC(=O)Cn1c(=O)oc2ccccc21,inactive
11,CC1CN(C(=S)Nc2cccc(F)c2)CC(C)O1 (configuration not stated),inactive
12,CCCc1cc(=O)[nH]c(SCC(=O)c2c(N)n(CC(C)C)c(=O)n(C)c2=O)n1,inactive
13,COc1cc(C)c(C(C)C)cc1S(=O)(=O)n1ccnc1,inactive
14,CCCCn1ccnc1C(=O)c1cccc(S(=O)(=O)N2c3ccccc3CC2C)c1 (configuration not stated),25 (active)
15,CC1CCN(C(=O)c2ccc(CSc3ccc(Cl)cc3)cc2)CC1,25 (active)
16,CC1CCCCC1NC(=O)c1cc(=O)[nH]c2ccccc12 (configuration not stated),inactive
17,COc1ccc(F)cc1C(=O)C1CCCN(C(=O)CCc2ccccn2)C1 (configuration not stated),inactive
18,COc1cc(CC(=O)NCc2cccs2)cc(OC)c1OC,inactive
19,CC(C)Nc1nnc(SCC(=O)/C=C2\N(C)c3ccccc3C2(C)C)s1,inactive
20,Cc1ccc(S(=O)(=O)N[C@@H](Cc2ccccc2)C(=O)N2CCC(C(=O)N[C@H](C(=O)O)C(C)O)CC2)cc1 (some centres not stated),inactive
21,S=C(Nc1ccc(Br)cc1Cl)NC1CCN(Cc2ccccc2)CC1,inactive
22,CCC1CCCCN1C(=S)Nc1ccc(SC(F)F)cc1 (configuration not stated),inactive
23,COC(=O)CCSc1cc([N+](=O)[O-])cc2c1c(C1OCCS1)nn2-c1ccccc1 (configuration not stated),inactive

row,SMILES,"normalized B-score (activity score, 25-100; higher = stronger inhibition)"
1,CC(C)NC(=O)NCCCCCCS(C)=O (configuration not stated),inactive
2,CN1CCC(=O)N([C@H](CO)Cc2ccccc2)CC1,inactive
3,CC1Cc2ccccc2N1S(=O)(=O)c1ccc(Cl)nc1 (configuration not stated),inactive
4,Cc1snc(SCc2c(F)cccc2Cl)c1C#N,inactive
5,S=C(Nc1cccc(Cl)c1)Nc1ccc2c(c1)OCCO2,inactive
6,Cc1cc(/C=C2\SC(=O)N(C)C2=O)c(C)n1-c1cccc(C(=O)O)c1,inactive
7,CN(C)c1ccc(-c2nnc(-c3cccnc3)o2)cc1,inactive
8,CCCOc1ccc(-c2nc(N)n[nH]2)cc1,inactive
9,O=C(NCc1ccc(Cl)cc1)NCc1ccc(Cl)cc1,inactive
10,Cc1ccc2nsnc2c1NC(=O)c1ccccc1[N+](=O)[O-],inactive
11,CCOC(=O)CCc1c(C)c(C#N)c2[nH]c3ccccc3n2c1=O,inactive
12,Cc1cc(C)cc(OCC(=O)Nc2nc3ccc([N+](=O)[O-])cc3s2)c1,100 (active)
13,CN(c1ccc(C(=O)N2CCc3ccccc3C2)cc1)S(C)(=O)=O,inactive
14,NS(=O)(=O)c1ccc(N=Cc2ccc(Br)s2)cc1,inactive
15,Fc1ccccc1CNC(=S)Nc1ccc(Cl)cc1,inactive
16,Cc1c(NS(=O)(=O)c2ccc(NC3CCCC3)c([N+](=O)[O-])c2)c(=O)n(-c2ccccc2)n1C,inactive
17,CC1(C)C=C2[C@H]3CC[C@@H]4[C@@]5(C)CCC(=O)C(C)(C)[C@@H]5CC[C@@]4(C)[C@]3(C)CC[C@@]2(C(=O)O)CC1,100 (active)
18,N#Cc1c(-c2ccccc2)nc(SCc2cccc(C(F)(F)F)c2)[nH]c1=O,100 (active)
19,COc1ccccc1CNC(=O)CSc1nc(=O)n(Cc2ccncc2)c2c1CCC2,inactive
20,O=C(CSC(=S)N1CCCCC1)c1c(F)cccc1F,inactive
21,Cc1ccccc1-n1nnnc1SCCCC(=O)c1ccc(F)cc1,100 (active)
22,Cn1c2c(c(=O)n(C)c1=O)C(c1cccc([N+](=O)[O-])c1)Nc1ccccc1O2 (configuration not stated),inactive
23,CCOC(=O)c1cc(=O)c2ccc(OCc3ccccc3)cc2o1,inactive

row,SMILES,"normalized B-score (activity score, 25-100; higher = stronger inhibition)"
1,CC(C)/C=N/NC(=O)c1cc(Br)ccc1O,inactive
2,Cc1cc(NC(=O)[C@H](C)NC(=O)c2ccco2)ccc1Br,inactive
3,COc1ccc(N2CCN(C(=O)CNC(=O)c3ccc(Br)o3)CC2)cc1,inactive
4,CCC1SC2=NCCN2C1(O)c1ccc(Cl)cc1 (configuration not stated),inactive
5,COc1ccc(C(=O)CCc2ccccc2O)c(OC)c1,inactive
6,Cc1ccccc1OCC(=O)N(Cc1cccc(F)c1)C1CCS(=O)(=O)C1 (configuration not stated),inactive
7,CCOC(=O)[C@H]1[C@H]2COc3ccc(Cl)cc3[C@@H]2N2C(=O)c3cc(C)ccc3NC(=O)[C@@]12C,inactive
8,Cc1cc(C)c2c(-n3cccc3)c(C(=O)NNS(=O)(=O)c3ccc(F)cc3)sc2n1,inactive
9,COc1ccc(NC(=S)NCc2cccs2)c(OC)c1,inactive
10,O=c1[nH]c(SCc2cccc(F)c2)nc2ccccc12,inactive
11,CCN(CC)CC(=O)c1c[nH]c2ccc(OC)cc12,inactive
12,CCNc1nc(-c2cc3ccccc3o2)cs1,inactive
13,CC(=O)N1c2ccc(S(=O)(=O)N3CCCC(C(=O)Nc4cccc(Cl)c4)C3)cc2CC1C (configuration not stated),inactive
14,CC(OC(=O)c1ccc(-n2cnnn2)cc1)C(=O)NCc1ccccc1 (configuration not stated),inactive
15,COc1ccc(Cl)cc1NC(=O)CCS(=O)(=O)c1cc2c(cc1C)NC(=O)CO2,100 (active)
16,Cc1cc([N+](=O)[O-])ccc1NC1CCCC1,inactive
17,Cc1nc2c(C(=O)NCc3ccc4c(c3)OCO4)c[nH]n2c(=O)c1Cc1ccccc1F,100 (active)
18,COC(=O)c1ccc(OC(=O)c2nn(C)cc2Cl)c(OC)c1,inactive
19,CCSc1nsc(NC(=O)Nc2ccccc2OC)n1,inactive
20,S=C(NCC1CCCO1)N1CCN(c2ccc(Cl)c(Cl)c2)CC1 (configuration not stated),100 (active)
21,Cc1cc(C)c(S(=O)(=O)N2CCOCC2)cc1C,inactive
